Here are results for 9 molecules from PubChem BioAssay.

The target in test [1] is Albumin (Bos taurus) (UniProt P02769). Put plainly: compounds binding labelled BSA control protein – biochemical, small-molecule microarray, Alexa647 label, 635/667 nm fluorescence, artefact control for SMM control protein annotation, profiling panel (AID 1118).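 Further: score merges 667 nm emission intensity and signal-to-noise per printed compound spot.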 The conditions noted are these: BSA-A647 binding, fluorescence 635 nm, higher = more signal.
Chain of Albumin (Bos taurus) (P02769 whole entry, looked up): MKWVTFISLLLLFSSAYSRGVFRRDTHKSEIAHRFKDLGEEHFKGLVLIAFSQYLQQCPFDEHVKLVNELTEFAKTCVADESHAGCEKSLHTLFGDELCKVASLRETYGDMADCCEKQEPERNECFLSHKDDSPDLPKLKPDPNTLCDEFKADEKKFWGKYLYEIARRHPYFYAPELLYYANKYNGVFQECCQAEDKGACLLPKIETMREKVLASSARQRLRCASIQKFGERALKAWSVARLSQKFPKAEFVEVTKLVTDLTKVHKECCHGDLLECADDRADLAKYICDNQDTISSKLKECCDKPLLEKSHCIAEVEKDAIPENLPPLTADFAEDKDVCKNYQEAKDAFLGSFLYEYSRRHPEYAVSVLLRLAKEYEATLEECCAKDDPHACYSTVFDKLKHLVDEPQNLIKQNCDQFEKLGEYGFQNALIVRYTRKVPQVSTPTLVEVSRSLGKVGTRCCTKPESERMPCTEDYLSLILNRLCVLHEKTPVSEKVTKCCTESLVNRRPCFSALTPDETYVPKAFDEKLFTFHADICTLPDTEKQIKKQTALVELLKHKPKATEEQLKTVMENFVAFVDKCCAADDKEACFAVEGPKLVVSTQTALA
A short description of test [2]: probe aXIP binding to arrayed compounds – biochemical, NeuroSMM set, 635/667 nm fluorescence, primary screen (AID 1119).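 Further: probe is the protein aXip251-270 applied at 1 µg/mL to compound-printed slides; binding of probe to printed compounds measured as 667 nm fluorescence plus signal to noise.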 The settings on record: small-molecule microarray, higher = more signal, called active from +8 up or from −8 down.
A short description of test [3]: probe aNOTCH3 binding on compound microarray – biochemical, small-molecule microarray, 635/667 nm fluorescence, primary screen (AID 1120).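 Further: probe is a biotin-tagged antibody raised against NOTCH3 rather than NOTCH3 protein; score merges spot fluorescence near 667 nm with spot signal to noise.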 The settings on record: higher = more signal.
Test [4] can be described thus: probe aNOTCH2 binding on compound microarray – biochemical, small-molecule microarray, 635/667 nm fluorescence, primary screen (AID 1121).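 Further: score merges feature fluorescence read at 667 nm with its signal to noise.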 The conditions noted are these: higher = more signal.
Test [5] addresses Carbonic anhydrase 2 (Homo sapiens) (UniProt P00918). Put plainly: compounds binding carbonic anhydrase 2 – biochemical, small-molecule microarray, Alexa647-labelled CAII, profiling panel (AID 1122). The conditions noted are these: CAII-A647 binding fluorescence, higher = more signal.
Test [6] can be described thus: COS7 lysate on small-molecule microarray, probe aHis, 635 nm (AID 1123).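 Further: z-score combines 667nm fluorescence intensity with signal-to-noise per printed compound spot.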 The settings on record: COS7 cell lysate, fluorescence, higher = more signal.
Test [7] in a line: probe aLAP1 signal on lysate-treated microarray – cell lysate, small-molecule microarray, COS7 lysate, primary screen (AID 1124).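 Further: lysate comes from COS7 cells expressing LAP1 and is applied at 0.3 µg/mL; score merges spot fluorescence near 667 nm with signal-to-noise over triplicate slides.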 The conditions noted are these: probe aLAP1, fluorescence, higher = more signal.
The subject of test [8] is Sam68 (KHDRBS1). Put plainly: compounds binding KHDRBS1 protein – biochemical, small-molecule microarray, 635 nm fluorescence, primary screen (AID 1125).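 Further: score merges 667 nm channel intensity with signal to noise over triplicate slides.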 The conditions noted are these: higher = more signal.
The test system of test [9] is Chordin-like protein 2 (CHRDL2). Put plainly: compounds binding chordin-like 2 – biochemical, small-molecule microarray, 635 nm fluorescence, primary screen (AID 1126).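 Further: printed compound slides probed with Chrdl2 protein at 4 µg/mL for 1 h at 4 C; score merges 667 nm emission intensity with signal to noise over three replicate slides.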 The settings on record: fluorescence 635 nm, higher = more signal.
The target in test [10] is Concanavalin-A (Canavalia ensiformis) (UniProt P02866). Put plainly: compounds binding concanavalin A lectin – biochemical, small-molecule microarray, Alexa647 label, 635 nm, artefact control for SMM control protein annotation, primary screen (AID 1127).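 Further: z combines 667 nm emission intensity with signal-to-noise across three replicate slides.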 The conditions noted are these: ConA-A647 binding fluorescence, higher = more signal.
Chain of Concanavalin-A (Canavalia ensiformis) (P02866 whole entry, looked up): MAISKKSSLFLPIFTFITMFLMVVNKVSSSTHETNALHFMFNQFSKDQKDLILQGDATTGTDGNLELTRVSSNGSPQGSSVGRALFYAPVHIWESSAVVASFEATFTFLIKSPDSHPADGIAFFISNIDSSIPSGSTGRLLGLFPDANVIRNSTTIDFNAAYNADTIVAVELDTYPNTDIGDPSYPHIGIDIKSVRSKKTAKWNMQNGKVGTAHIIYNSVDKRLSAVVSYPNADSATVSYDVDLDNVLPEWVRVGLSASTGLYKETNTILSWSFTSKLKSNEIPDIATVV
Test [11] is described as follows: compounds binding Alexa647 anti-His antibody – biochemical, small-molecule microarray, 635 nm fluorescence, artefact control for SMM control protein annotation, primary screen (AID 1128).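 Further: score merges feature fluorescence with signal-to-noise for each printed compound spot.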 The settings on record: higher = more signal.
Test [12] has as its system Human papillomavirus type 1a E7 protein (residues 1-88). Put plainly: HPV1a E7 small-molecule binders, primary screen, biochemical, small-molecule microarray, residues 1-88, 635 nm (AID 1129). The settings on record: small-molecule microarray binding, fluorescence 635 nm; higher = more signal.
Test [13] concerns the target Focal adhesion kinase 1 (Homo sapiens) (UniProt Q05397). Put plainly: PTK2 protein binding on printed compound slides – biochemical, small-molecule microarray, 635/667 nm fluorescence, BSA, DTT, primary screen (AID 1130).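 Further: composite of spot emission at 667 nm and signal to noise over triplicate slides.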 The settings on record: 635 nm fluorescence, higher = more signal.
The subject of test [14] is Fibrinogen (Alexa647-labelled). Put plainly: Alexa647-fibrinogen binding to printed small molecules – biochemical, small-molecule microarray, 635/667 nm fluorescence, artefact control for SMM control-protein annotation, profiling panel (AID 1131).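 Further: z-score merges 667 nm fluorescence with per-spot signal-to-noise over triplicate slides.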 The conditions noted are these: fibrinogen-A647 binding fluorescence, higher = more signal.
Test [15] concerns the target Follistatin (Homo sapiens) (UniProt P19883). Put plainly: FST protein binding to printed compounds – biochemical, small-molecule microarray, 635/667 nm fluorescence, primary screen (AID 1132). The settings on record: 635 nm fluorescence, higher = more signal.
The target of test [16] is Fibroblast growth factor 2 (Homo sapiens) (UniProt P09038). Put plainly: basic fibroblast growth factor binding to printed compounds – biochemical, small-molecule microarray, 635/667 nm fluorescence, primary screen (AID 1133). The settings on record: FGF2, fluorescence 635/667, higher = more signal.
Chain of Fibroblast growth factor 2 (Homo sapiens) (P09038 whole entry, looked up): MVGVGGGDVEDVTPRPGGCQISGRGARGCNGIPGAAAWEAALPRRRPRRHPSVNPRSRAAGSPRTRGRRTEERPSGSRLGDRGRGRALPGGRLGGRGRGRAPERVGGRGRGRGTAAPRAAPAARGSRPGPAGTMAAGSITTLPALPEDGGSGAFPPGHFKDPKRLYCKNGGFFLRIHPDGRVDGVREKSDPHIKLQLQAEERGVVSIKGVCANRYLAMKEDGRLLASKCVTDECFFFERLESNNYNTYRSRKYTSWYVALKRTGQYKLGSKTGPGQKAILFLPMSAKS
A short description of test [17]: JC-1 mitochondrial potential readout, lung cancer cells – cell-based, A549, JC-1 fluorescence, basal, 24 h, 100 nL, profiling panel (AID 1138).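 Further: A549 lung adenocarcinoma cells under basal conditions with no added stimulus; test concentration not given here.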 The settings on record: higher = more signal.
The subject of test [18] is Lefty1. Put plainly: Lefty1 protein binding to printed compounds – biochemical, small-molecule microarray, 635/667 nm fluorescence, primary screen (AID 1139). The conditions noted are these: fluorescence 635/667, higher = more signal.
Test [19] has as its system wheat germ agglutinin (Triticum aestivum), Alexa647-labelled. Put plainly: Alexa647-WGA lectin binding to printed small molecules – biochemical, small-molecule microarray, 635/667 nm fluorescence, artefact control for SMM control-protein annotation, profiling panel (AID 1140).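 Further: score merges 667 nm feature emission with signal to noise over triplicate slides.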 The conditions noted are these: WGA-A647 binding, 635 nm fluorescence, higher = more signal.
Test [20] deals with Luciferin 4-monooxygenase (Photinus pyralis) (UniProt P08659). Put plainly: inhibition of purified Photinus pyralis luciferase – biochemical, luminescence, purified enzyme, 2006 set, primary screen (AID 1141).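 Further: cell-free assay with purified firefly luciferase at 100 ng per well in PBS; test concentration not given here.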 The settings on record: purified firefly luciferase, SteadyGlo luminescence, 30 min; higher = more signal, called active from +8 up or from −8 down.
Chain of Luciferin 4-monooxygenase (Photinus pyralis) (P08659 whole entry, looked up): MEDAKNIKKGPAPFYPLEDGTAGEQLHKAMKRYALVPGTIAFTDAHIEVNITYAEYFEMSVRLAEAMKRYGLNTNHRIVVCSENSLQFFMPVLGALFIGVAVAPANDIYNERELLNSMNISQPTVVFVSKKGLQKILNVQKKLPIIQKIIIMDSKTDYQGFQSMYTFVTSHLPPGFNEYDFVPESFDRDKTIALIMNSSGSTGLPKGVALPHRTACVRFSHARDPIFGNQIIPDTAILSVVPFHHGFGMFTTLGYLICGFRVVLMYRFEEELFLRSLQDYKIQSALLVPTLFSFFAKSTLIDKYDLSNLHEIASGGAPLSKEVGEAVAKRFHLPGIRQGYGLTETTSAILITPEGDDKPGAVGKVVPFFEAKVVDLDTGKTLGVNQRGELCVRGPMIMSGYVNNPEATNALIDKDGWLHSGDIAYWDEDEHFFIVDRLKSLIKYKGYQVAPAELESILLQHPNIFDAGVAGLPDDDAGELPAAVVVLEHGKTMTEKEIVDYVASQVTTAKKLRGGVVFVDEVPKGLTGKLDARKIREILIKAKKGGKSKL

Activity calls are given as the source filed them.

Chain of Focal adhesion kinase 1 (Homo sapiens) (Q05397 whole entry, looked up): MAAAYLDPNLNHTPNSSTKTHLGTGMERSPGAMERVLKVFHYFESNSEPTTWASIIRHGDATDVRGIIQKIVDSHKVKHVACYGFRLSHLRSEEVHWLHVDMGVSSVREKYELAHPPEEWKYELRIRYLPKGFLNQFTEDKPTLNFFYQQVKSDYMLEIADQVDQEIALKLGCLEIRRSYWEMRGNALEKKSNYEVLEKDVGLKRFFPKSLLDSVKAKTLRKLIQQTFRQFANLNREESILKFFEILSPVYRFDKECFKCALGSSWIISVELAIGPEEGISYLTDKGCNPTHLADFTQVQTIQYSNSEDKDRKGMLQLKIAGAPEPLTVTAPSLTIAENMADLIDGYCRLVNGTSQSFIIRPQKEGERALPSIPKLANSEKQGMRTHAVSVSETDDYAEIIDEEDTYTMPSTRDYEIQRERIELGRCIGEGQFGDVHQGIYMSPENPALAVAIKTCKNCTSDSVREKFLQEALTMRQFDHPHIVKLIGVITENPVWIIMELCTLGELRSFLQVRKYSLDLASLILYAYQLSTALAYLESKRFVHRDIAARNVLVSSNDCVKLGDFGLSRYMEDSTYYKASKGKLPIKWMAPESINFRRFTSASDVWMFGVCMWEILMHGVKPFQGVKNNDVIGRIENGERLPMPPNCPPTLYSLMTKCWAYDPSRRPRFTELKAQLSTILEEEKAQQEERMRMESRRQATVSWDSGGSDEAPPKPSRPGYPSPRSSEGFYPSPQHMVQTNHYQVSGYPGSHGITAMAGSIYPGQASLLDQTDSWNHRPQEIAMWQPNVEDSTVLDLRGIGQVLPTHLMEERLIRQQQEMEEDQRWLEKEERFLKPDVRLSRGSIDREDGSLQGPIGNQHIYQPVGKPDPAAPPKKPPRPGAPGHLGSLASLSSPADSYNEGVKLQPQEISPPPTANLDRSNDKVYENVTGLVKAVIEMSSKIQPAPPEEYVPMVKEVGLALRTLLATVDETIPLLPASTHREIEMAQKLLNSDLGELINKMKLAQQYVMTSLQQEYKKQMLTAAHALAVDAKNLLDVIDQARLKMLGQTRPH
Chain of Follistatin (Homo sapiens) (P19883 whole entry, looked up): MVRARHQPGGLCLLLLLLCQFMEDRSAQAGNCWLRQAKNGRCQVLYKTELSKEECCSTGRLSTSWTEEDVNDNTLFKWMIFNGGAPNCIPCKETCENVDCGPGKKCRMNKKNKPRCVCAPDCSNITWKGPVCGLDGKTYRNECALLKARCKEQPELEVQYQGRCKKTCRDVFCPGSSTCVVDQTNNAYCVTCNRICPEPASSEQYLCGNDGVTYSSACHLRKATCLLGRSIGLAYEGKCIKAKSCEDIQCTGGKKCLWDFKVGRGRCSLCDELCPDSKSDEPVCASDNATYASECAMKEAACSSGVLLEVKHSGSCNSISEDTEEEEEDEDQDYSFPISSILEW

With `COCCCNC(=O)[C@@]1(Cc2ccccc2N=[N+]=[N-])COC(c2ccc(OCCCO)cc2)=N1`, the composite z-score in test [1] is 0.538; in test [3], 0.125; in test [4], -0.0928; in test [5], 0.31; in [6], 2.27; in [7], 0.398. The composite z-score is 1.05 in [8]; -0.938 in test [9]; 1.1 in [10]; 1.47 in test [11]; 1.22 in [12]; 0.614 in [13]. Also, the composite z-score in [14] was 0.967; in test [15], 0.773; in test [16] it was -0.186; in test [18], -0.351; in [19] it was 0.976. In [2], the composite Z-score is 0.889 (inactive). For the same molecule, the z-score in test [17] is 0.961; in test [20], -2.1 (inactive).
Regarding `COc1ccc([Si](C)(C)[C@@H]2[C@@H](CC(=O)N(CCO)Cc3ccccc3)O[C@]3(C(=O)N(c4ccccc4)c4ccccc43)[C@H]2C)cc1`, the composite z-score in test [1] was 0.593; in test [3], 0.105; in test [4], -0.162; in test [5], 0.357; in test [6], 1.07; in [7], 0.0513. Also, the composite z-score in [8] was found to be 0.981; in test [9], 1.4; in [10], 1.1; in [11] it was 1.13; in [12] it was 1.14; in test [13], 0.437. The composite z-score stood at 0.874 in test [14]; 1.07 in test [15]; 0.716 in test [16]; 1.29 in [18]; 0.291 in test [19]. In test [2], the composite Z-score is 0.657 (inactive). In addition, the z-score is 0.0115 in [17] and 0.293 (inactive) in [20].
As for `C=CCNC(=O)[C@H]1[C@@H]2C(=O)O[C@@H](c3ccccc3)[C@@H](c3ccccc3)N2[C@@H](c2ccc(O)cc2)[C@]12C(=O)Nc1ccc(C#CC3(O)CCCCCC3)cc12`, the composite z-score was 0.201 in test [1]; 0.0961 in test [3]; -0.0695 in test [4]; 0.714 in test [5]; 2.11 in test [6]; 0.355 in test [7]. For the same molecule, the composite z-score in test [8] came out at 1.1; in test [9], 0.215; in test [10] it was 0.556; in [11] it was 2.76; in test [12], 0.277; in test [13] it was 0.201. Moreover, the composite z-score is 0.481 in test [14]; 1.16 in test [15]; 0.267 in test [16]; -0.15 in test [18]; 0.0932 in [19]. In addition, in test [2], the composite Z-score is -0.005 (inactive). Also, the z-score in test [17] is -1.22; in test [20], 0.452 (inactive).
Consider `CCC[C@@H]1C[C@@]1(CCC)[C@@H](NC(=O)OCc1ccccc1)c1ccc(-c2ccccc2)cc1`, for which the composite z-score was -0.477 in [1]; 0.112 in test [3]; 0.0339 in test [4]; -0.198 in test [5]; 0.27 in test [6]; 0.643 in test [7]. Also, the composite z-score in test [8] was -0.303; in test [9], -0.141; in test [10], -0.914; in test [11], -0.526; in [12] it was -0.691; in test [13], -0.278. The composite z-score was -1.37 in test [14]; 0.136 in [15]; -0.824 in test [16]; -0.543 in test [18]; -0.693 in test [19]. The composite Z-score in test [2] was 0.572 (inactive). Moreover, the z-score is 0.289 in test [17] and -0.765 (inactive) in test [20].
`C=CCN1C(=O)[C@@]2(O[C@@H](CCn3cc([C@H](O)c4ccccc4)nn3)[C@H]([Si](C)(C)c3ccc(OC)cc3)[C@H]2C)c2cc(N3CCC3=O)ccc21`: the composite z-score in test [1] is 0.292; in test [3], -0.132; in [4] it was -0.189; in [5] it was 0.489; in [6], 0.901; in test [7], 0.249. Besides, the composite z-score in [8] was 0.636; in test [9], 0.163; in test [10] it was 0.0967; in test [11] it was 1.65; in [12] it was 1.09; in test [13] it was -0.082. Also, the composite z-score in [14] was -0.117; in test [15], 0.345; in [16] it was 0.0863; in test [18] it was -0.127; in test [19], 0.552. Besides, in [2], the composite Z-score was 0.346 (inactive). Besides, the results for the z-score in test [17] and in test [20] were 2.25 and -1.21 (inactive), respectively.
On to `CCCC[C@@H]1C[C@H]1[C@@H](NC(=O)Cc1ccccc1)c1ccc(-c2ccccc2)cc1`, for which the composite z-score is 0.83 in test [1]; -0.006 in [3]; -0.0242 in test [4]; 0.66 in [5]; 2.02 in [6]; -0.273 in test [7]. Besides, the composite z-score in test [8] is 0.214; in test [9], -0.436; in test [10] it was 0.453; in test [11] it was 0.272; in test [12] it was 1.12; in test [13], 0.913. The composite z-score is 0.655 in test [14]; -0.173 in test [15]; -0.405 in test [16]; -0.0127 in test [18]; 0.0864 in test [19]. For the same molecule, the composite Z-score in test [2] is 0.378 (inactive). Moreover, the results for the z-score in test [17] and in test [20] were 0.629 and 0.624 (inactive), respectively.
As to `COC(=O)[C@@]1(Cc2ccc(OC)cc2)[C@H]2c3cc(C(=O)N(C)C)n(Cc4ccc(Cl)c(C(F)(F)F)c4)c3C[C@H]2CN1C(=O)c1ccccc1`, the composite z-score in test [1] is 0.962; in [3] it was 0.406; in test [4], 0.29; in test [5] it was 0.377; in test [6] it was 2.65; in test [7], 0.0516. The composite z-score in test [8] is 1.26; in test [9], -0.763; in test [10], 0.952; in [11], 1.99; in test [12], 1.22; in test [13] it was 0.71. Further, the composite z-score in test [14] was 0.982; in test [15], 0.655; in test [16] it was -0.451; in test [18] it was -0.68; in test [19], 1.22. For the same molecule, in test [2], the composite Z-score is 0.579 (inactive). Also, the z-score was 0.0187 in [17] and 1.65 (inactive) in test [20].
Consider `O=C(NCC(F)(F)F)[C@@H]1c2ccccc2C(=O)N(Cc2ccccc2C(F)(F)F)[C@H]1c1ccc(CO)cc1`, for which the composite z-score in [1] is 0.0104; in [3] it was -0.0824; in test [4], 0.0667; in test [5], 0.758; in test [6], 0.891; in [7] it was 0.234. For the same molecule, the composite z-score in test [8] is 0.163; in test [9], -0.572; in [10], -0.104; in [11], 0.219; in [12] it was -0.479; in [13], -0.335. Moreover, the composite z-score is -1.14 in test [14]; 0.706 in test [15]; 0.548 in test [16]; -0.569 in test [18]; -0.885 in test [19]. Further, the composite Z-score in test [2] is 1.89 (inactive). The z-score in test [17] was 0.0955; in test [20] it was 0.461 (inactive).
For `C=CCC(OC(C)=O)[C@@H]1[C@@H](N(Cc2cc3ccccc3o2)C(=O)Cc2ccc(F)cc2)c2cc(OCCCO)ccc2N1C(=O)c1ccc2ccccc2c1` (stereo not given in full), the composite z-score in [1] is -0.379; in test [3], -0.118; in test [4], -0.0904; in test [5] it was 0.31; in test [6] it was -0.234; in test [7], 0.0099. In addition, the composite z-score is -0.741 in test [8]; -0.173 in [9]; -0.679 in test [10]; -0.232 in test [11]; -0.835 in test [12]; -0.167 in test [13]. The composite z-score in [14] was -1.03; in test [15], 0.722; in test [16], -0.143; in test [18] it was 0.777; in [19], 0.181. The composite Z-score in test [2] was 0.749 (inactive). In addition, the z-score in test [17] was 1.08; in [20], -0.514 (inactive).
